Measured values published in PubChem BioAssay (NCI).
The panel holds about 79,000 compounds, 15% with a hit somewhere; the sample as a whole holds those more often. Active and inactive are the calls of the source. Rule as the data show it: active = growth inhibition above about 70%; inactive = the rest.

Key:
[1] = NCI Yeast Anticancer Drug Screen. Data for the rad50 strain (AID 155);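 also: 0% = growth of vehicle-only cultures of the same strain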; details: S. cerevisiae rad50 strain growth inhibition; at 50.0 µM; stronger effect = higher value
How it was run: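 Growth of the mutant yeast was measured after compound exposure and referenced to vehicle-treated cultures.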

[2] = NCI Yeast Anticancer Drug Screen. Data for the mec2-1 strain (AID 157); details: S. cerevisiae mec2-1 strain, at 50.0 µM, stronger effect = higher value
How it was run: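 Each compound was tested on mec2-1 yeast, a strain altered in DNA damage repair or cell cycle control. Growth inhibition is reported relative to vehicle.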

[3] = NCI Yeast Anticancer Drug Screen. Data for the sgs1 mgt1 strain (AID 161);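 also: 0% = growth of cultures given vehicle only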; details: S. cerevisiae sgs1 mgt1 strain, at 50.0 µM, stronger effect = higher value
How it was run: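 Mutant yeast exposed to compound; growth scored against vehicle-only wells.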

[4] = NCI Yeast Anticancer Drug Screen. Data for the cln2 rad14 strain (AID 165);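 also: 0% = growth equal to vehicle treated cultures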; details: S. cerevisiae cln2 rad14 strain, at 50.0 µM, stronger effect = higher value
How it was run: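 Test compounds were added to cln2 rad14 yeast cultures; inhibition of growth was then determined by comparison with vehicle treatment.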

[5] = NCI Yeast Anticancer Drug Screen. Data for the bub3 strain (AID 167); details: S. cerevisiae bub3 mutant strain, at 50.0 µM, stronger effect = higher value
How it was run: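 Whole-cell yeast assay. The mutant strain was incubated with compounds, and growth inhibition was determined by comparison with vehicle-treated cells.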

[6] = NCI Yeast Anticancer Drug Screen. Data for the mlh1 rad18 strain (AID 175); details: S. cerevisiae mlh1 rad18 strain growth inhibition; at 50.0 µM; stronger effect = higher value
How it was run: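 Inhibition values reflect reduced growth of mutant yeast versus vehicle-treated controls following compound exposure; the mutations affect DNA damage repair.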

Measured: growth inhibition

NC(=O)c1nnc2ccc(F)cc2c1N
inactive: [1] -35.2% | [2] -37% | [3] -23.2% | [4] -2.55% | [5] -9.35% | [6] -27.2%

Cc1cc(N)ccc1C(=O)O
inactive: [1] 1.7% | [2] -7.65% | [3] -0.65% | [4] 4.15% | [5] 5.2% | [6] 2.45%

COc1cc(Nc2nc3cc(C(F)(F)F)ccc3nc2-c2ccccc2)cc(OC)c1OC
inactive: [1] 15.4% | [2] -4.8% | [3] -26.4% | [4] -11.8% | [5] -10.4% | [6] -23.9%

BrCCC1CCCCCC1
inactive: [1] 8.75% | [2] -5.4% | [3] 5.85% | [4] 6.05% | [5] -4.25% | [6] 1.3%

O=C([O][Sb]([O]C(=O)C(Br)Br)([c]1ccccc1)([c]1ccccc1)[c]1ccccc1)C(Br)Br
inactive: [1] 15.7% | [2] 5% | [3] 20.6% | [4] -14.2% | [5] -0.1% | [6] 36.6%

C/C=C\COC(=O)C(C)OC(=O)OCC (centres undefined)
inactive: [1] 14.2% | [2] 11.8% | [3] 4.85% | [4] 5.75% | [5] -0.65% | [6] 0.5%

COc1cc(C2(C)OC(=O)c3ccccc32)c(OC)c2ccccc12 (centres undefined)
inactive: [1] 27.9% | [2] 2.3% | [3] 30.4% | [4] 31.3% | [5] 30.9% | [6] 14.2%

CCC1=NC(C(F)(F)F)(C(F)(F)F)N=C(N2CCOCC2)O1
inactive: [1] 23.8% | [2] 6.15% | [3] 9.2% | [4] 14.4% | [5] 22.4% | [6] 2.2%

Cc1c(-c2ccc3c(c2)COC3)sc(N)c1C#N
inactive: [1] 4.7% | [2] -4.3% | [3] 27.2% | [4] 24.3% | [5] 47.8% | [6] -5.4%

COc1ccc(C(CC(C)(C)C)c2ccc(OC)cc2)cc1
inactive: [1] -0.9% | [2] -9% | [3] 5.15% | [4] -44.5% | [5] -11.9% | [6] -11.1%

Nc1ccc2c(c1)C(=O)c1c(F)c(F)c(F)c(F)c1-2
inactive: [1] 16.6% | [2] -0.9% | [3] -10.7% | [4] -13.2% | [5] 4.85% | [6] 11.9%

CCCCCCCCC(=O)O (tested in a mixture with another compound)
inactive: [1] 2.3% | [2] 6.75% | [3] 9.95% | [4] 12.7% | [5] 2.85% | [6] 29.1%

O=C(Nc1ccc(Cl)c(Cl)c1)Oc1ccc(-c2ccccc2)cc1
inactive: [4] 43.6%
active: [1] 73.2% | [2] 88% | [3] 93.2% | [5] 87.5% | [6] 95.7%

O=S1(=O)CC(O)C(Br)C1 (centres undefined)
inactive: [1] -6.7% | [2] 24.1% | [3] 10.1% | [4] 4.85% | [5] 2.35% | [6] -10.8%

CN(C)C(=O)Nc1ccc(F)cc1
inactive: [1] -5.75% | [2] -25.6% | [3] 13.6% | [4] -20.6% | [5] -24.9% | [6] -16.6%

CCCCCCCCCCCCCCCCS(=O)(=O)N/N=C/c1ccc(N(C)C)cc1
inactive: [1] 26.1% | [2] 13.3% | [3] 17.1% | [4] 12.3% | [5] 1.95% | [6] 13.7%

CCN(CC)CC#CCCCN(CC)CC
inactive: [1] -29.3% | [2] -30.2% | [3] -27.9% | [4] 1.75% | [5] -44.5% | [6] -7.6%

COc1ccc(NC(C)=O)c(C(O)CCNC(C)=O)c1 (centres undefined)
inactive: [1] -14.1% | [2] -13.3% | [3] -25.9% | [4] -7.8% | [5] -40.1% | [6] -28.5%

O=C(Oc1c(Cl)c(Cl)c(Cl)c(Cl)c1Cl)Oc1c(Cl)c(Cl)c(Cl)c(Cl)c1Cl
inactive: [1] -13.7% | [2] -8.25% | [3] 19.1% | [4] -15.1% | [5] 12.8% | [6] 3.4%

Nc1cc(=O)[nH]c(NCCCC(N)C(=O)O)n1 (centres undefined)
inactive: [1] 5.95% | [2] 8.8% | [3] 6.55% | [4] -15.7% | [5] 0.85% | [6] 8.9%

CSc1ccc(C(=O)C[n+]2cc3ccccc3cc2C)cc1
inactive: [1] -34.4% | [2] -2.5% | [3] -16.1% | [4] -26.6% | [5] 2.75% | [6] 0.7%

COC(=O)c1nc(N)nc(C(=O)OC)c1C(=O)c1ccc(Cl)cc1Cl
inactive: [1] 7.25% | [2] -0.6% | [3] -15.5% | [4] 3.6% | [5] -8.3% | [6] -3.25%

Oc1ccc(-c2cc(-c3c(O)cc(O)cc3O)on2)cc1
inactive: [1] 4.25% | [2] -1.45% | [3] -17.4% | [4] -2.85% | [5] -7.45% | [6] 9.35%

NCc1c(C(N)=O)ncn1Cc1ccccc1
inactive: [1] -0.95% | [2] -3.75% | [3] 5% | [4] -4.15% | [5] 7.4% | [6] -6.05%

C[CH2][Ge]([CH2]C)[CH2]C.C[CH2][Ge]([Cl])[CH2]C
active: [1] 76.3% | [6] 74.5%
inactive: [2] 3.45% | [3] 52.9% | [4] -10.2% | [5] 41.8%

Cc1cccc(NC(=O)CCl)c1C
inactive: [1] -18.1% | [2] -37.6% | [3] -7.65% | [4] 11.8% | [5] -21.9% | [6] -3.7%

CN(c1nc(=[N+](C)C)ss1)C1CCCCC1
inactive: [1] 9.4% | [2] 17.2% | [3] 16.1% | [4] -39.5% | [5] -12.8% | [6] 15.2%

CCCCCCCCNc1ncnc2[nH]ncc12
inactive: [1] 7.15% | [2] 11.3% | [3] 22.1% | [4] 6.5% | [5] 47.2% | [6] 13.9%

O=C(c1ccccc1)c1cccc2cccc(C(=O)c3ccccc3)c12
inactive: [1] 3.2% | [2] 11.7% | [3] -7.7% | [4] 6% | [5] 6.45% | [6] -27.6%

Cc1cc(C(=O)CSC(=S)SC(C)(C)C)ccc1Cl
inactive: [1] 9.3% | [2] -30.1% | [3] -5.85% | [4] 4.45% | [5] -17.9% | [6] -5.2%

CCCCCSC
inactive: [1] 21% | [2] -12.1% | [3] 11.2% | [4] 10.1% | [5] 7.9% | [6] 28.6%

O=c1[nH]c2cc(Cl)c(Cl)cc2c2ccc(Cl)cc12
inactive: [1] 12.2% | [2] -5.55% | [3] -0.35% | [4] -38% | [5] -15.6% | [6] -14.1%

CC(C)c1ccccc1OC(=O)c1cccc(Br)c1
inactive: [1] -19% | [2] -1.95% | [3] 0.35% | [4] -23.1% | [5] 13.9% | [6] 1.5%

COc1ccc(N2CCN(CC(O)COc3ccc(C(=O)Cc4ccccc4)cc3)CC2)cc1 (centres undefined)
active: [1] 96.4% | [2] 96.8% | [3] 99% | [4] 86.6% | [5] 91% | [6] 96.7%

Clc1nncc(SCc2ccccc2)c1SCc1ccccc1
inactive: [1] 17.2% | [2] 11.6% | [3] 8.3% | [4] -9% | [5] 22.5% | [6] 8.4%

C=CCC(C(=C)C)(C(=O)OCC)C(=O)OCC
inactive: [1] -23.4% | [2] -24.6% | [3] -32.6% | [4] -6.8% | [5] -25.4% | [6] -31.9%

O=C1c2ccccc2C(=O)c2c1ccc(C1C(=O)c3ccccc3C1=O)c2-c1c(C2C(=O)c3ccccc3C2=O)ccc2c1C(=O)c1ccccc1C2=O
inactive: [1] -18.4% | [2] -16.8% | [3] -35.5% | [4] -17.5% | [5] -33.1% | [6] 4.15%

O=C(/C=N/O)Nc1cccc(Cl)c1I
inactive: [1] 18.4% | [2] -5.2% | [3] 30.1% | [4] 2.95% | [5] 12.6% | [6] 10.4%

O=C(NN(Cn1c(=S)sc2ccccc21)Cn1c(=S)sc2ccccc21)c1ccccc1O
inactive: [4] 57.6% | [5] 69%
active: [1] 86.7% | [2] 74.2% | [3] 89% | [6] 76.2%
